Compound activity (PubChem BioAssay)
Akt phos inh = HTS Assay for Inhibitors of Akt Phophorylation: Primary Screen | Neuro2A IGF-stimulated pAkt S473 HTRF, 20 min; active compounds read low | activity change, % for hits at 50 µM | 360,000 tested, 0.32% active | AID 651550, 2012; in the data active = activity change below about -80%; inconclusive = mostly about -51% to -80%
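Single-point screen (50 µM final compound) in Neuro2A cells stimulated 20 min with 6 nM IGF at 37 deg C. After lysis, Ser473-phosphorylated Akt read by HTRF (ex 330 nm, em 615/665 nm) as the 665/615 ratio.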
Abeta rescue = qHTS for compounds that reverse cellular toxicity of Amyloid beta (A-beta) peptide in yeast: Primary Screen | yeast expressing A-beta42, growth rescue, OD600, 48 h; response scale: 0% DMSO, 100% iron-clioquinol control | 410,000 tested, 0.063% active | Potency, µM (highest dose often 46.1 µM), usual class: activators | AID 1347071, 2019; note: nearly all actives have a fitted effect of over 55% in size
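Growth rescue measured by 600 nm absorbance after 48 h yeast culture at 30 C with compound. Values normalized between DMSO and an equimolar ferric chloride plus clioquinol control.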
aSyn yeast inh = qHTS of alpha-syn Inhibitors | 370,000 tested, 0.14% active | Yeast expressing alpha-synuclein, growth rescue, BacTiter-Glo, 24 h | AID 652106, 2013 | Potency, µM (titrated, usually from 46.1 µM), actives largely listed as activators; note: nearly all actives have a fitted effect of over 65% in size
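Rescue of yeast growth: cells expressing toxic alpha-synuclein, induced in galactose at OD600 0.02, incubated with compound 24 h at 30 C. ATP luminescence quantified growth; inhibitors of toxicity appear as activators.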
FUS suppressor = qHTS for Suppressors of FUS Proteinopathy: Primary screen using FUS-linked yeast assay. AID 1347120, 2019. S. cerevisiae FUS-expressing, growth rescue, OD600, 24 h. Potency, µM (titrated, usually from 76.6 µM), actives largely listed as activators. 390,000 tested, 0.24% active; note: nearly all actives have a fitted effect of over 55% in size
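Steps: raffinose overnight preculture; dilution to OD 0.005 in 2% galactose minimal medium; compound addition (concentration series); 24hr at 30C, 99% humidity; absorbance read at 600 nm.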
TDP-43 yeast inh = qHTS of TDP-43 Inhibitors. 410,000 tested, 1.8% active. AID 652104, 2013. Potency, µM (highest dose often 46.1 µM), most hits filed as activators. TDP-43 expressing yeast growth rescue, BacTiter-Glo, 24 h; note: nearly all actives have a fitted effect of over 50% in size
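Cell-based yeast growth screen: TDP-43 expression induced in galactose, inoculum OD600=0.02 after raffinose pregrowth to mid-log. Read-out BacTiter-Glo luminescence at 24 hr, 30 deg C; inhibition of toxicity seen as signal increase.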
Of the large screens only hits and unclear results are named; the others gave an inactive call; ! = not confirmed by another sample. A selection: hits, their analogues and other compounds. The true share with any hit is near 2.3%. Unless noted, calls come from the whole dose curve; as a rule, active = well fitted curve in the direction sought with a large enough effect; inconclusive = small, poorly fitted or top-dose-only effect, or another doubt; inactive = no such curve, though single readings can be large; an effect the other way counts as inactive or inconclusive.

CC(=O)N1CCCc2cc(S(=O)(=O)N3CCCC(C(=O)N4CCN(c5cc(C)ccc5C)CC4)C3)ccc21 (configuration not stated)	FUS suppressor 13µM!
O=C(NCc1ccccc1)c1ccc2c(c1)N(Cc1ccc(F)cc1)CCS2	none (no result: Akt phos inh, aSyn yeast inh)
O=C(Nc1cc(C(=O)N2CCN(c3ccccc3)CC2)ccc1Cl)c1cccs1	TDP-43 yeast inh 12.6µM (no result: FUS suppressor)
COc1ccc(-c2c(C)c3ccc(O)c(CN4CCC(C)CC4)c3oc2=O)cc1OC	none (no result: Akt phos inh, aSyn yeast inh)
CC[C@]12c3[nH]c4ccccc4c3CCN1C(=O)C(CC(=O)NC/C=C(\C)CCC=C(C)C)C[C@@H]2C(=O)N1CCN(C(=O)C2CC2)CC1 (some centres not stated)	FUS suppressor 18µM
CCn1c(=NC(=O)CSC(C)=O)sc2cc(OC)ccc21	Abeta rescue inconclusive, TDP-43 yeast inh 14.1µM
COc1ccc(C)cc1NC(=O)C(Sc1nnc(-c2ccncc2)n1-c1ccc(Cl)cc1)c1ccccc1 (configuration not stated)	FUS suppressor 22.4µM
CCS(=O)(=O)N1CCc2cc(C(=O)Nc3ccc(C)c(Cl)c3)ccc21	none (no result: Akt phos inh, aSyn yeast inh)
Cc1ccc(Sc2ccc(CN3CCCC3)cc2[N+](=O)[O-])cc1	none
COc1cc(Cl)ccc1OCc1cc(C(=O)NCc2cc(C(C)C)no2)no1	TDP-43 yeast inh 11.2µM (no result: FUS suppressor)
COc1ccc(/C(O)=C/C(=O)C(=O)Nc2c(C)n(C)n(-c3ccccc3)c2=O)cc1	FUS suppressor 28µM
O=C(NCCC1=CCCCC1)c1ccc2c(c1)ncn2-c1ccc(F)c(F)c1	none (no result: Akt phos inh, aSyn yeast inh)
COC1=C(Nc2ccc(OC)cc2)C(=O)C(OC)=C(Nc2ccc(OC)cc2)C1=O	none
COc1cccc(CNc2nc3cc(-c4cscc4C)sc3c(=O)n2C)c1	aSyn yeast inh inconclusive, FUS suppressor inconclusive, TDP-43 yeast inh 20µM
O=C(Nc1cc(C(F)(F)F)ccc1Cl)c1cc(-c2ccc3c(c2)OCCO3)on1	none (no result: Akt phos inh, aSyn yeast inh)
Cc1cccc(NC(=O)CCn2nc(-c3ccccc3)c3ccccc3c2=O)c1	FUS suppressor inconclusive, TDP-43 yeast inh 20µM (no result: Akt phos inh, aSyn yeast inh)
Clc1ccc(CSc2nccn2Cc2ccccc2)cc1	TDP-43 yeast inh 15.8µM
CC(=O)C1=C(C)OC(N)=C(C#N)C1c1cccc2ccccc12 (configuration not stated)	none
COc1ccc(N2CC(NC(=O)C3CCCC3)CC2=O)cc1OC (configuration not stated)	none (no result: Akt phos inh, aSyn yeast inh)
O=C1CCC(=O)N1c1ccc(NCc2ccccc2Cl)c([N+](=O)[O-])c1	TDP-43 yeast inh 22.4µM
COc1ccc(C=C(C(=O)c2ccccc2)c2ccccc2)cc1	none
COc1ccc(C2CC2/C(C)=N/OC(=O)C2CC2)cc1 (configuration not stated)	TDP-43 yeast inh 14.1µM
CC(C)CC(=O)NC(=S)NNC(=O)c1ccc([N+](=O)[O-])cc1	Abeta rescue inconclusive, aSyn yeast inh inconclusive, TDP-43 yeast inh 18µM
CCCn1c(NC(=O)c2cccc(S(=O)(=O)N3CCCC3)c2)nc2ccccc21	FUS suppressor inconclusive, TDP-43 yeast inh 22µM
CCOC(=O)Cn1c(=NC(=O)CSC(C)=O)sc2cc(F)ccc21	Abeta rescue 6.31µM, TDP-43 yeast inh inconclusive
O=C(N/N=C/c1ccc(O)cc1)c1csc2ccccc12	Akt phos inh -107%
Oc1ccc(N2CCN(c3ncnc4sc(-c5ccccc5)cc34)CC2)cc1	aSyn yeast inh inconclusive, FUS suppressor inconclusive, TDP-43 yeast inh 11.2µM
COc1cc(/C=C2\SC(N3CCC(C)CC3)=NC2=O)ccc1O	TDP-43 yeast inh 11.2µM
Cc1cc(OCc2cc(C(=O)N(C)C(C)c3ccccn3)no2)cc(C)c1Cl (configuration not stated)	Abeta rescue inconclusive, FUS suppressor inconclusive, TDP-43 yeast inh 22µM
Cc1ccc(CN(Cc2cc3cc(C)ccc3[nH]c2=O)C(=O)N2CCOCC2)cc1	Akt phos inh -106.3%
Fc1ccc(C2=CC(c3ccco3)n3ncnc3N2)cc1 (configuration not stated)	TDP-43 yeast inh inconclusive (no result: FUS suppressor)
CC1CCN(c2nc(-c3ccco3)c3c(c2C#N)CC(C)(C)OC3)CC1	TDP-43 yeast inh 11µM
O=C(Nc1ccc(Br)c(C(F)(F)F)c1)c1ccc(C(F)(F)F)cc1	none
Cc1cc(C)c(C#N)c(SCC(=O)c2ccccc2)n1	none
CC(C)CC(=O)N1c2nc(C(C)C)nn2C2(CCCCC2)[C@@H]2CCCC[C@@H]21	none (no result: Akt phos inh, aSyn yeast inh)
Cc1cc(NC(=O)CSc2nc3cc(Cl)ccc3o2)no1	none
Cc1oc(-c2ccccc2F)nc1CS(=O)(=O)CC(=O)N1CCN(c2cccc(C(F)(F)F)c2)CC1	none (no result: Akt phos inh, aSyn yeast inh)
Cc1nc(Nc2ccccc2O)c2oc3ccccc3c2n1	none
COc1ccc(C=C(C(C)=O)C(=O)c2ccccc2)cc1	aSyn yeast inh inconclusive, TDP-43 yeast inh 20µM
CCOc1ccc(NC(=O)N2CCN(Cc3cc(=O)n4nc(-c5ccc(OC)cc5)sc4n3)CC2)cc1	none (no result: Akt phos inh, aSyn yeast inh)
Nc1nc(SCC(=O)N2N=C3/C(=C\c4ccco4)CCCC3C2c2ccco2)n[nH]1 (configuration not stated)	FUS suppressor 31.6µM
CCCCNC(=O)C(CC)n1c(SCc2cccc(F)c2)nc2ccncc21 (configuration not stated)	none (no result: Akt phos inh, Abeta rescue, FUS suppressor, TDP-43 yeast inh)
C/C(=N\NC(N)=S)C1C2C3CC4C5CC(C42)C1C53 (configuration not stated)	Abeta rescue inconclusive, TDP-43 yeast inh 14µM
O=C(Nc1ccc(F)cc1F)c1cc2ccc3cccnc3c2[nH]1	none (no result: Akt phos inh, aSyn yeast inh)
O=C(CN1C(=O)C2(SCC(=O)N2c2ccc(F)c(F)c2)c2ccccc21)Nc1ccccc1F (configuration not stated)	TDP-43 yeast inh inconclusive (no result: Akt phos inh)
COc1ccc(C(=O)C2C(=O)C(=O)N(Cc3ccco3)C2c2cccs2)cc1 (configuration not stated)	none (no result: Akt phos inh, Abeta rescue, FUS suppressor, TDP-43 yeast inh)
COc1ccc(-n2ncc(C(=O)N3CCN(Cc4ccccc4)CC3)c2C2CCN(C(=O)OC(C)(C)C)CC2)cc1	none (no result: Akt phos inh, aSyn yeast inh)
O=[N+]([O-])c1nn(-c2ccc(Cl)cc2)n(O)c1=NCc1cccnc1	TDP-43 yeast inh 13µM (no result: FUS suppressor)
Cc1cc(Nc2cccc(C(F)(F)F)c2)nc2ccc(NC(=O)c3cncc(Br)c3)cc12	FUS suppressor inconclusive (no result: Akt phos inh, aSyn yeast inh)
COC(C/C=C/C(=O)COCc1ccccc1)OC	TDP-43 yeast inh 13µM
Clc1ccc(N2COC3c4cccc5cccc(c45)C32)cc1 (configuration not stated)	TDP-43 yeast inh 10µM
COc1ccccc1CCNC(=O)c1ccc(Br)s1	TDP-43 yeast inh 14.1µM
CCCCn1cnc2cc(NCc3ccccc3Cl)ccc21	none (no result: Akt phos inh, aSyn yeast inh)
COc1cccc(C(NC(C)=O)c2nc(-c3ccc(C)c(C)c3)cs2)c1 (configuration not stated)	aSyn yeast inh 18µM
COc1cc(OC)c(OC)cc1/C=C/c1cc[n+](C)c2ccccc12	none (no result: Akt phos inh, Abeta rescue, FUS suppressor, TDP-43 yeast inh)
